# Measured values: PubChem BioAssay (EPA / NIEHS)
# Inconclusive results are not listed. The source made the active and inactive calls. Rule for the calls, unless noted: active = hit-call score of the fitted dose curve at least 0.9, where 1 is the maximum; inconclusive = response in the unintended direction; inactive = score below 0.9.
# Read-out: Cytochrome P450 2C9 (Homo sapiens) (UniProt P11712)
# Test: CLD_CYP2C9_48hr: CellzDirect (CLD) Gene Expression Assay for xenobiotic metabolism (CYP2C9) at 48 hours (AID 2283701; active = hit-call score of the fitted dose curve at least 0.9, where 1 is the maximum; inactive = score below 0.9)
# Summary of the method: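 mRNA level measured by quantitative nuclease protection (S1 digestion, chemiluminescent detection) in lysates of human primary hepatocytes exposed 48 h with daily re-dosing. Induction fitted positively versus 0.2% DMSO; morphology-based cytotoxicity flagged yes/no.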
# Glyceraldehyde-3-phosphate dehydrogenase (Homo sapiens), sequence (P04406 whole entry, looked up): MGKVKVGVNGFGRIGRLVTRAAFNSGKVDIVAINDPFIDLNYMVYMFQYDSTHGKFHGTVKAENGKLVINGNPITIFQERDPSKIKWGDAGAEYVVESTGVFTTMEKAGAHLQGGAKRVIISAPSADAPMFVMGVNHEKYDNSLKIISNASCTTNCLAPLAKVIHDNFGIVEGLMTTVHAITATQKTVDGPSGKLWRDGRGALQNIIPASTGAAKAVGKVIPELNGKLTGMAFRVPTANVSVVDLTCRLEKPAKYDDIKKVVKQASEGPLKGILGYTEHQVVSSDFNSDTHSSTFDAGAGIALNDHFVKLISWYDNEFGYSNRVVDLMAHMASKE
# Broad substrate specificity ATP-binding cassette transporter ABCG2 (Homo sapiens), sequence (Q9UNQ0 whole entry, looked up): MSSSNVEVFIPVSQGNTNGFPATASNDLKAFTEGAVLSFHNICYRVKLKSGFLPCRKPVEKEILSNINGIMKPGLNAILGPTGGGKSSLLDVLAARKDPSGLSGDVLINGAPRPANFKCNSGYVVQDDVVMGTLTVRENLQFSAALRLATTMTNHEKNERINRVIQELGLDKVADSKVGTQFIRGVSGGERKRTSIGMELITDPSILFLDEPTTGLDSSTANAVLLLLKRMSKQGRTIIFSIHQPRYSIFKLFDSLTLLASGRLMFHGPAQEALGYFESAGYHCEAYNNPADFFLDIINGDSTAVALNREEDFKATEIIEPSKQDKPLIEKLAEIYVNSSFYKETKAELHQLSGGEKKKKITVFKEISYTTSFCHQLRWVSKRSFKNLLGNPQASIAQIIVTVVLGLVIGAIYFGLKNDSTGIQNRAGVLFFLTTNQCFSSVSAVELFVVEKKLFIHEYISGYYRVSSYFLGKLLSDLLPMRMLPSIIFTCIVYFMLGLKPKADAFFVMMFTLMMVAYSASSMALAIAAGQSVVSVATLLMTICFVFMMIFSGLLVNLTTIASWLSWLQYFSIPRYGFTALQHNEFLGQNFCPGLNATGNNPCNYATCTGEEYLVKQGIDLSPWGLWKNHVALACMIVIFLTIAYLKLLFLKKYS
row,Structure (SMILES),outcome
1,CCOC(=O)[C@H](C)Oc1ccc(Oc2nc3ccc(Cl)cc3o2)cc1,inactive
2,CCCN(CCC)c1c([N+](=O)[O-])cc(C(F)(F)F)c(N)c1[N+](=O)[O-],inactive
3,c1ccc(Nc2ccccc2)cc1,inactive
4,CCOC(=O)NCCOc1ccc(Oc2ccccc2)cc1,inactive
5,CCCCCCC(C)OC(=O)COc1nc(F)c(Cl)c(N)c1Cl (centres undefined),inactive
6,CCCCCOC(=O)COc1cc(N2C(=O)C3=C(CCCC3)C2=O)c(F)cc1Cl,inactive
7,COCCO,inactive
8,OB(O)O,inactive
9,COC(=O)c1cccc(C)c1S(=O)(=O)NC(=O)Nc1nc(OCC(F)(F)F)nc(N(C)C)n1,inactive
10,CCCCC(CC)CN1C(=O)C2C3C=CC(C3)C2C1=O (centres undefined),inactive

# Read-out: Broad substrate specificity ATP-binding cassette transporter ABCG2 (Homo sapiens) (UniProt Q9UNQ0)
# Test: CLD_ABCG2_48hr: CellzDirect (CLD) Gene Expression Assay for ABC Transporter (ABCG2) at 48 hours (AID 2283704);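 for AC50: potency for induction of ABCG2 mRNA above the DMSO baseline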
# Summary of the method: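 ABCG2 transcript measured at 48 h by quantitative nuclease protection (chemiluminescent) and fitted for increase relative to 0.2% DMSO. Hepatocyte cultures from separate donors got fresh compound daily over two days; morphology annotated cytotoxicity.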
Structure (SMILES),outcome,AC50
CCOC(=O)NCCOc1ccc(Oc2ccccc2)cc1,inactive,
CCNc1nc(N)nc(Cl)n1,inactive,
CSC(=O)c1cccc2nnsc12,inactive,
CCCCCOC(=O)COc1cc(N2C(=O)C3=C(CCCC3)C2=O)c(F)cc1Cl,inactive,
COCCO,inactive,
N#CSCSc1nc2ccccc2s1,inactive,
CCCOC(=O)NCCCN(C)C,inactive,
S=C(S)NCCNC(=S)S.[Mn+2].[S-]C([S-])=NCCN=C([S-])[S-].[Zn+2],,3.67 µM (active)
CCCCC(CC)CN1C(=O)C2C3C=CC(C3)C2C1=O (centres undefined),inactive,

# Read-out: xenobiotic metabolism (CYP1A1), CYP1A1 (gene 1543)
# Test: CLD_CYP1A1_48hr: CellzDirect (CLD) Gene Expression Assay for xenobiotic metabolism (CYP1A1) at 48 hours (AID 2283705)
# Summary of the method: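 CYP1A1 transcript measured by quantitative nuclease protection (chemiluminescent) 48 h after two daily treatments of human hepatocyte cultures, versus 0.2% DMSO. Morphology-based cytotoxicity flags accompany data; two donor preparations used.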
Structure (SMILES),outcome,AC50
CCOC(=O)[C@H](C)Oc1ccc(Oc2nc3ccc(Cl)cc3o2)cc1,inactive,
CCCN(CCC)c1c([N+](=O)[O-])cc(C(F)(F)F)c(N)c1[N+](=O)[O-],,5.19 µM (active)
c1ccc(Nc2ccccc2)cc1,inactive,
CCCCOC(=O)[C@@H](C)Oc1ccc(Oc2ccc(C(F)(F)F)cn2)cc1,inactive,
CCOC(=O)NCCOc1ccc(Oc2ccccc2)cc1,inactive,
CCNc1nc(N)nc(Cl)n1,inactive,
CSC(=O)c1cccc2nnsc12,inactive,
c1ccc2[nH]c(-c3cscn3)nc2c1,,0.781 µM (active)
CCN(Cc1c(F)cccc1Cl)c1c([N+](=O)[O-])cc(C(F)(F)F)cc1[N+](=O)[O-],,1.22 µM (active)
CCCCCOC(=O)COc1cc(N2C(=O)C3=C(CCCC3)C2=O)c(F)cc1Cl,inactive,
CN(C)C(=O)Nc1ccc(Cl)c(Cl)c1,,12.4 µM (active)
O=C(Nc1ccc([N+](=O)[O-])cc1Cl)c1cc(Cl)ccc1O,,3.55 µM (active)
COCCO,inactive,
OB(O)O,inactive,
COC(=O)CSc1cc(N=c2sc(=O)n3n2CCCC3)c(F)cc1Cl,inactive,
N#CSCSc1nc2ccccc2s1,,7.52 µM (active)
CCCCOCCOCCOCc1cc2c(cc1CCC)OCO2,,12 µM (active)
CCCOC(=O)NCCCN(C)C,inactive,
S=C(S)NCCNC(=S)S.[Mn+2].[S-]C([S-])=NCCN=C([S-])[S-].[Zn+2],,0.252 µM (active)
COC(=O)c1cccc(C)c1S(=O)(=O)NC(=O)Nc1nc(OCC(F)(F)F)nc(N(C)C)n1,,8.53 µM (active)
CCCCC(CC)CN1C(=O)C2C3C=CC(C3)C2C1=O (centres undefined),,33.7 µM (active)

# Read-out: Glyceraldehyde-3-phosphate dehydrogenase (Homo sapiens) (UniProt P04406)
# Test: CLD_GAPDH_48hr: CellzDirect (CLD) Gene Expression Assay for Baseline Control (Glyceraldehyde 3-phosphate dehydrogenase) at 48 hours (AID 2283706);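 note: active means higher GAPDH mRNA than DMSO vehicle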
# Summary of the method: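 GAPDH baseline-control readout: qNPA chemiluminescent mRNA quantitation in human liver primary cells 48 h after daily dosing on two consecutive days, vehicle 0.2% DMSO; gain of signal fitted against DMSO, cytotoxicity flagged by phase-contrast morphology.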
row,Structure (SMILES),outcome
1,CCOC(=O)[C@H](C)Oc1ccc(Oc2nc3ccc(Cl)cc3o2)cc1,inactive
2,CCCCCCC(C)OC(=O)COc1nc(F)c(Cl)c(N)c1Cl (centres undefined),inactive
3,CCNc1nc(N)nc(Cl)n1,inactive
4,Oc1ccc(C(c2ccc(O)cc2)C(Cl)(Cl)Cl)cc1,inactive
5,CCCCCOC(=O)COc1cc(N2C(=O)C3=C(CCCC3)C2=O)c(F)cc1Cl,inactive
6,COCCO,inactive
7,CCN(CC)C(=O)c1cccc(C)c1,inactive
8,OB(O)O,inactive
9,N#CSCSc1nc2ccccc2s1,inactive
10,CCCOC(=O)NCCCN(C)C,inactive
11,S=C(S)NCCNC(=S)S.[Mn+2].[S-]C([S-])=NCCN=C([S-])[S-].[Zn+2],inactive
12,COC(=O)c1cccc(C)c1S(=O)(=O)NC(=O)Nc1nc(OCC(F)(F)F)nc(N(C)C)n1,inactive

# Read-out: organic anion transporter (SLCO1B1), SLCO1B1 (gene 10599)
# Test: CLD_SLCO1B1_48hr: CellzDirect (CLD) Gene Expression Assay for organic anion transporter (SLCO1B1) at 48 hours (AID 2283707)
# Summary of the method: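 SLCO1B1 transcript quantified by qNPA with chemiluminescent readout after 48 h of once-daily chemical exposure. Cultured human primary hepatocytes came from two donors, with 0.2% DMSO vehicle; positive-direction fitting against DMSO, cytotoxicity flagged by morphology.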
row,Structure (SMILES),outcome
1,CCOC(=O)[C@H](C)Oc1ccc(Oc2nc3ccc(Cl)cc3o2)cc1,inactive
2,c1ccc(Nc2ccccc2)cc1,inactive
3,CCCCOC(=O)[C@@H](C)Oc1ccc(Oc2ccc(C(F)(F)F)cn2)cc1,inactive
4,CCOC(=O)NCCOc1ccc(Oc2ccccc2)cc1,inactive
5,CCNc1nc(N)nc(Cl)n1,inactive
6,CSC(=O)c1cccc2nnsc12,inactive
7,COCCO,inactive
8,OB(O)O,inactive
9,COC(=O)CSc1cc(N=c2sc(=O)n3n2CCCC3)c(F)cc1Cl,inactive
10,CCOC(=O)C(C)Oc1ccc(Oc2cnc3cc(Cl)ccc3n2)cc1 (centres undefined),inactive
11,CCCOC(=O)NCCCN(C)C,inactive
12,COC(=O)c1cccc(C)c1S(=O)(=O)NC(=O)Nc1nc(OCC(F)(F)F)nc(N(C)C)n1,inactive

# Read-out: alkyl and aryl transferase (GSTA2), GSTA2 (gene 2939)
# Test: CLD_GSTA2_48hr: CellzDirect (CLD) Gene Expression Assay for alkyl and aryl transferase (GSTA2) at 48 hours (AID 2283708);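 note: active means mRNA induction above DMSO vehicle baseline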
# Summary of the method: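 GSTA2 mRNA quantified by qNPA chemiluminescence in human primary hepatocyte lysates after 48 h of daily fresh chemical dosing. Increases fitted against 0.2% DMSO vehicle baseline; cytotoxicity from morphology annotated yes/no.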
row,Structure (SMILES),outcome
1,CCOC(=O)[C@H](C)Oc1ccc(Oc2nc3ccc(Cl)cc3o2)cc1,inactive
2,CCCN(CCC)c1c([N+](=O)[O-])cc(C(F)(F)F)c(N)c1[N+](=O)[O-],inactive
3,c1ccc(Nc2ccccc2)cc1,inactive
4,CCCCOC(=O)[C@@H](C)Oc1ccc(Oc2ccc(C(F)(F)F)cn2)cc1,inactive
5,CCOC(=O)NCCOc1ccc(Oc2ccccc2)cc1,inactive
6,CCCCCCC(C)OC(=O)COc1nc(F)c(Cl)c(N)c1Cl (centres undefined),inactive
7,CCNc1nc(N)nc(Cl)n1,inactive
8,Oc1ccc(C(c2ccc(O)cc2)C(Cl)(Cl)Cl)cc1,inactive
9,CSC(=O)c1cccc2nnsc12,inactive
10,CCCCCOC(=O)COc1cc(N2C(=O)C3=C(CCCC3)C2=O)c(F)cc1Cl,inactive
11,O=C(Nc1ccc([N+](=O)[O-])cc1Cl)c1cc(Cl)ccc1O,inactive
12,COCCO,inactive
13,N#CSCSc1nc2ccccc2s1,inactive
14,CCCOC(=O)NCCCN(C)C,inactive
15,CCCCC(CC)CN1C(=O)C2C3C=CC(C3)C2C1=O (centres undefined),inactive
